# Measurements published in paper PMC7862700, “An all-to-all approach to the identification of sequence-specific readers for epigenetic DNA modifications on cytosine”.
# Experiments:
# Test in all cases: DAPPL (digital affinity profiling via proximity ligation, sequencing); 10 mM Tris-HCl pH 7.5, 50 mM NaCl, 1 mM DTT, 4% glycerol, room temperature, 30 min; GST-TFs on glutathione beads, 16-mer random dsDNA library, 0.1% formaldehyde crosslink after washing; high values mean tight binding
# Details in all cases: protein: recombinant; tags: N-terminal GST; dsDNA, one strand shown
# ETV1 = ETV1 (Homo sapiens, UniProt P50549 1-477)
# Outline: (§1)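 Sequencing on an Illumina NextSeq500 followed washing, crosslinking with 0.1% formaldehyde, proximity ligation (BsaI/T4 ligase, 1 h, 37 °C) and PCR amplification of pools that had been incubated for 30 min at room temperature with 200 nmole of a random double-stranded 16-mer DNA library in Tris/NaCl/DTT/glycerol buffer. Each pool held DNA-barcoded human transcription factors, expressed in yeast as GST fusions and captured on glutathione beads, plus a tag-only sample. Binding signal is a hexamer's read frequency for a factor divided by its frequency in the tag-only sample.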
# ERF = target: T1, ERF (Homo sapiens, UniProt P50548 1-548)
# T1 sequence: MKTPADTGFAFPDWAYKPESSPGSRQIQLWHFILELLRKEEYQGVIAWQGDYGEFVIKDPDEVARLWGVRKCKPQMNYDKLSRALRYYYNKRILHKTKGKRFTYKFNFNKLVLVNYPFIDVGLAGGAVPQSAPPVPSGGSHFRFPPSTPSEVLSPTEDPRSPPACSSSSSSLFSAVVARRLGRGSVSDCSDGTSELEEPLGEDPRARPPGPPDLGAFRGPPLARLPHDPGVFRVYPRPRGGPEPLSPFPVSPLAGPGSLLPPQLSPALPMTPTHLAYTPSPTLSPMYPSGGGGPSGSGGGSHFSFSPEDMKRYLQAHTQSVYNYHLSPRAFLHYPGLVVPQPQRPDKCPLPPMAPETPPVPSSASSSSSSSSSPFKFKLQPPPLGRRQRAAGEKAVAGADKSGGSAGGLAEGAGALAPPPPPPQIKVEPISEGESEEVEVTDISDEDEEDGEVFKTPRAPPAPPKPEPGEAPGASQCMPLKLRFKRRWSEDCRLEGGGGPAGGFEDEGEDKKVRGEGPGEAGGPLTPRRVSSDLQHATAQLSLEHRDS
# Outline: as §1
# ETV3L = target: T2, ETV3L (Homo sapiens, UniProt Q6ZN32 1-361)
# T2 sequence: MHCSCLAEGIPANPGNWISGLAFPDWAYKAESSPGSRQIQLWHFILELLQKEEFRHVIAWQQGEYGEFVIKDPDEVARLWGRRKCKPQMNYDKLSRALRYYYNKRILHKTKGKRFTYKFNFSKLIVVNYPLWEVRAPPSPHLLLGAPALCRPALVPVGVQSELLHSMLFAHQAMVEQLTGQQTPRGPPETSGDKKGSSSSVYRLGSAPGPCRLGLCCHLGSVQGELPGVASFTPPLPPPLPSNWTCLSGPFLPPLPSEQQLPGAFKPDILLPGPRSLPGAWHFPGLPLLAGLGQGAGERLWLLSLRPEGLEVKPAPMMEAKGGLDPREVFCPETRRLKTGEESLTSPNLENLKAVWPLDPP
# Outline: as §1
# ETS2 = target: T3, ETS2 (Homo sapiens, UniProt P15036 1-469)
# T3 sequence: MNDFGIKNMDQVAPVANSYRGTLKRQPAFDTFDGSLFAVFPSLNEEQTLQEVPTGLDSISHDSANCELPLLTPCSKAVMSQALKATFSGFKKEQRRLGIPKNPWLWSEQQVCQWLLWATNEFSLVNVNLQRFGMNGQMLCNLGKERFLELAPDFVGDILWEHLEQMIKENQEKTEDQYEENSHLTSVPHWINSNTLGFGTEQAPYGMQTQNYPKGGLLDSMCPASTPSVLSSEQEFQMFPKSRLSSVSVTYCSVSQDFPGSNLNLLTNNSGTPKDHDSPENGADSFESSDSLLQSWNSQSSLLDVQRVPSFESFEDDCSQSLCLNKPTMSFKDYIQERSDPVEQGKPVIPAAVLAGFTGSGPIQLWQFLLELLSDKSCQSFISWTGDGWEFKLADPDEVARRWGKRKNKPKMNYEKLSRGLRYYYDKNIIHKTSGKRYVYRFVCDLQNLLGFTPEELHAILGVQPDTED
# Outline: as §1
# SPDEF = target: T4, SPDEF (Homo sapiens, UniProt O95238 1-335)
# T4 sequence: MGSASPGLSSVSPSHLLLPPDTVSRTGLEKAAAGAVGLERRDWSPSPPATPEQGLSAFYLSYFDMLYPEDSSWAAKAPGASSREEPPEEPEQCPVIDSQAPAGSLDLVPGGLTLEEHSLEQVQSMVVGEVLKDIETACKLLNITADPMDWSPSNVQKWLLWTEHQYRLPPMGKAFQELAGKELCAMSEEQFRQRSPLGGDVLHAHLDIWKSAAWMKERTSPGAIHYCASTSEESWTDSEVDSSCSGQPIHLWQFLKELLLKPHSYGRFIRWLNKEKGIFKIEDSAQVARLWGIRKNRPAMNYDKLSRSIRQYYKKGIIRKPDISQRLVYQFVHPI
# Outline: as §1
# ETV7 = target: T5, ETV7 (Homo sapiens, UniProt Q9Y603 1-341)
# T5 sequence: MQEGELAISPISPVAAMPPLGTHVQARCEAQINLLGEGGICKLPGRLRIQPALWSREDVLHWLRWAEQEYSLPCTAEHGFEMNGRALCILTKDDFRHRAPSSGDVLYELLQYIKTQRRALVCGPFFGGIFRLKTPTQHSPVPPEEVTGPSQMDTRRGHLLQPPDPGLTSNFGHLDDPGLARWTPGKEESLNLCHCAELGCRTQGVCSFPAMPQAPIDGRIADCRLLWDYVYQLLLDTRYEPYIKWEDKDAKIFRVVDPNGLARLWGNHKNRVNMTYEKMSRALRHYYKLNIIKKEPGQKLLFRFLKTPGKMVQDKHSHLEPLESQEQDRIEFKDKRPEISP
# Outline: as §1
# ELF5 = target: T6, ELF5 (Homo sapiens, UniProt Q9UKW6-2 1-255)
# T6 sequence: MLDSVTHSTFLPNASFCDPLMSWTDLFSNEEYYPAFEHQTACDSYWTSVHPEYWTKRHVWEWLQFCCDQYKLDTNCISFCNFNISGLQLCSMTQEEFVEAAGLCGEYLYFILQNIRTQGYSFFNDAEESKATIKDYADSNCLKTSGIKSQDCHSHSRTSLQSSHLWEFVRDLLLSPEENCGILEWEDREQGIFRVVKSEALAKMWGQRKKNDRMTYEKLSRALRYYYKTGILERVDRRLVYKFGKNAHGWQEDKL
# Outline: as §1
# ETV3 = target: T7, ETV3 (Homo sapiens, UniProt P41162-2 1-143)
# T7 sequence: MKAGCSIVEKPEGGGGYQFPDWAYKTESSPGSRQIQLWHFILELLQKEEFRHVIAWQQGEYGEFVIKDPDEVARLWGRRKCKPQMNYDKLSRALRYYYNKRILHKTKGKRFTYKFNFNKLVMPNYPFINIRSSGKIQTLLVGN
# Outline: as §1
# ETV6 = ETV6 (Homo sapiens, UniProt P41212 1-452)
# Outline: as §1
# Chain of ETV6 (P41212 whole entry): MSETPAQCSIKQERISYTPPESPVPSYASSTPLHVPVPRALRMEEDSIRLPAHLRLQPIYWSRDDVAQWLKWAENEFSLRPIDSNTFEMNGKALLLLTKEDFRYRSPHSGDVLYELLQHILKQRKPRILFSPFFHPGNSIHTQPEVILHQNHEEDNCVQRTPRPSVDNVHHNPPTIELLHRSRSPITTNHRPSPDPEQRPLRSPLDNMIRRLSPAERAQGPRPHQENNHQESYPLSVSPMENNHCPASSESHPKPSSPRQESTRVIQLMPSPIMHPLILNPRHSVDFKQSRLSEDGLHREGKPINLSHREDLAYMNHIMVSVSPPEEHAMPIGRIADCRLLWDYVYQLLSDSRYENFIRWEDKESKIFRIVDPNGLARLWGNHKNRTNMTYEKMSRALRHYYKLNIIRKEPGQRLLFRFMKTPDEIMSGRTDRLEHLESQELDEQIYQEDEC
# Chain of ETV1 (P50549 whole entry, the tested form may be a part): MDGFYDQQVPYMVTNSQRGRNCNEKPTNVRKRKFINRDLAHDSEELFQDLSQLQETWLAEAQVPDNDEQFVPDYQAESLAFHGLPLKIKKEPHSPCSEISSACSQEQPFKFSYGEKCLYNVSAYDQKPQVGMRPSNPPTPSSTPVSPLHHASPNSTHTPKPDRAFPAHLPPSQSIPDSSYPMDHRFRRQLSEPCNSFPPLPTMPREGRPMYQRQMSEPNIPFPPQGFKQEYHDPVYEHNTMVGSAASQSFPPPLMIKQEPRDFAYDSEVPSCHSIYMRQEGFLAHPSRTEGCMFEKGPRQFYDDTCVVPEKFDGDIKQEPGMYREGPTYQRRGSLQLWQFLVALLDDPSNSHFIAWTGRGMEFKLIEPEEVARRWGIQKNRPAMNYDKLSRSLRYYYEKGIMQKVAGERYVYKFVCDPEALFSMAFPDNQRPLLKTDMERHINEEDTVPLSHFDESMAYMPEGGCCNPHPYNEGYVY
sequence,measurement,setting,value
TTTGCT,binding signal,ETV1,"1.18 fold enrichment (6-mer frequency, TF over GST control)"
same,binding signal,ERF,"1.39 fold enrichment (6-mer frequency, TF over GST control)"
same,binding signal,ETV3L,"1.22 fold enrichment (6-mer frequency, TF over GST control)"
same,binding signal,ETS2,"1.32 fold enrichment (6-mer frequency, TF over GST control)"
same,binding signal,SPDEF,"1.16 fold enrichment (6-mer frequency, TF over GST control)"
same,binding signal,ETV7,"1.38 fold enrichment (6-mer frequency, TF over GST control)"
same,binding signal,ELF5,"1.16 fold enrichment (6-mer frequency, TF over GST control)"
same,binding signal,ETV3,"1.24 fold enrichment (6-mer frequency, TF over GST control)"
same,binding signal,ETV6,"1.14 fold enrichment (6-mer frequency, TF over GST control)"
